Data as given in PubChem BioAssay (NCATS).
Unmarked numbers belong to inactive results. Inconclusive results are not listed. Calls of active or inactive are those of the source. Unless noted, the call rests on the fitted dose curve; in most records, active means well fitted curve in the direction sought with a large enough effect; inconclusive means small, poorly fitted or top-dose-only effect, or another doubt; inactive means no such curve, though single readings can be large; an effect the other way counts as inactive or inconclusive.

Key:
[1] = molecular target: Cytochrome P450 2C19 (Homo sapiens) (UniProt P33261); experiment: qHTS Assay for Inhibitors and Substrates of Cytochrome P450 2C19 (AID 899); further: nearly all actives have a fitted effect of over 60% in size; further: potency means the concentration at half of the fitted maximal effect
Chain of Cytochrome P450 2C19 (Homo sapiens) (P33261 whole entry, looked up): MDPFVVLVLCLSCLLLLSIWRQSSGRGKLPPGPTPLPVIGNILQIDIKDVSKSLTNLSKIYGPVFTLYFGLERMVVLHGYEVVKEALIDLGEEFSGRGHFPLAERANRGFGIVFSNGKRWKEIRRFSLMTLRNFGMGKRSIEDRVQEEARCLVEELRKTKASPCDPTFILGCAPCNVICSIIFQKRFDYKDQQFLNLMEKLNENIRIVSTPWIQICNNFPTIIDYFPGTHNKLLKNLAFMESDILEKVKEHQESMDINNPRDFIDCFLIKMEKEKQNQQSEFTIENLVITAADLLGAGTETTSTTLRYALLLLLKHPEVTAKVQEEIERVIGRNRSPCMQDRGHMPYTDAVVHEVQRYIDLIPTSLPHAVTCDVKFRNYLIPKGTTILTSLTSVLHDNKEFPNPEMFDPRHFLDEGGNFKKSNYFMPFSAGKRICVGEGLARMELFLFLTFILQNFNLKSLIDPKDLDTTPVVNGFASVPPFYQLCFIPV
Procedure, shortened: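 In 50mM KPO4, the reaction held 5nM enzyme and KM-level (10uM) Luciferin-H EGE; it ran 60 min at 37C after NADPH regeneration and a 10 min compound preincubation. Luminescence values were scaled to 57uM ketoconazole as complete inhibition.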

[2] = qHTS Assay for Identification of Small Molecule Agonists for Hypoxia Response Element Signaling Pathway (AID 914; active means well fitted activation curve with a large enough effect in the signal ratio, with a control signal flat, not every such curve was filed as active; the % refers to the signal ratio; further: potency means the concentration at half of the fitted maximal effect; on activation: % of control where 0% means no effect); settings: ME-180 (cervical carcinoma) HRE-bla reporter, beta-lactamase ratio, CoCl2, 17 h; activation: hits give high values
Procedure, shortened: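 Read-out: CCF4 FRET ratio of 460nm to 530nm emission (excitation 405nm) after 2.5 hours at room temperature, taken from HRE-bla ME-180 cells that had been exposed to compound and EC50 CoCl2 for 17 hours.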

[3] = molecular target: Cytochrome P450 2D6 (Homo sapiens) (UniProt P10635); experiment: qHTS Assay for Inhibitors and Substrates of Cytochrome P450 2D6 (AID 891); further: nearly all actives have a fitted effect of over 60% in size; further: potency means the concentration at half of the fitted maximal effect;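 on activity change, negative = inhibition: luciferin methyl ether substrate demethylated by CYP2D6 with NADPH regeneration; on the % scale 0 is the no-effect control and ±100 the full control effect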
Chain of Cytochrome P450 2D6 (Homo sapiens) (P10635 whole entry, looked up): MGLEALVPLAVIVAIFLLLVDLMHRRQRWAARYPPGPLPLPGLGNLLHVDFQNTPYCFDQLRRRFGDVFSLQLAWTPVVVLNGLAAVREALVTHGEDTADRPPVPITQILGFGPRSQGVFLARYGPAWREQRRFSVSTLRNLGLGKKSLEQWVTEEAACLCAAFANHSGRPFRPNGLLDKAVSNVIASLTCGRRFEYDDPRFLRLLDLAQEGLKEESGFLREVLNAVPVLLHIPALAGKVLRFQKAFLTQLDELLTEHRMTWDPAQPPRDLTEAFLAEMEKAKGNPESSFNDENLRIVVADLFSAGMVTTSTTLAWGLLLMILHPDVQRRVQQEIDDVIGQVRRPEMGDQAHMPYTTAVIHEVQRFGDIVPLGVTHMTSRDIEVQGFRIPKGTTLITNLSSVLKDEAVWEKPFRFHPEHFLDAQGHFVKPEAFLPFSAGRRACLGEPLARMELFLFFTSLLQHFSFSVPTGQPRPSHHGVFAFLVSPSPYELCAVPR
Procedure, shortened: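 Luminescent read-out of luciferin formed by 5 nM human CYP2D6 demethylating 30 uM Luciferin-ME EGE (Km level) over 60 min at room temperature after NADPH regeneration addition. Data normalized to full inhibition by 1.43 uM quinidine.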

[4] = molecular target: Cytochrome P450 2C9 (Homo sapiens) (UniProt P11712); experiment: qHTS Assay for Inhibitors and Substrates of Cytochrome P450 2C9 (AID 883); further: nearly all actives have a fitted effect of over 60% in size; further: potency means the concentration at half of the fitted maximal effect; on activity change, negative = inhibition: on the % scale 0 is the no-effect control and ±100 the full control effect
Chain of Cytochrome P450 2C9 (Homo sapiens) (P11712 whole entry, looked up): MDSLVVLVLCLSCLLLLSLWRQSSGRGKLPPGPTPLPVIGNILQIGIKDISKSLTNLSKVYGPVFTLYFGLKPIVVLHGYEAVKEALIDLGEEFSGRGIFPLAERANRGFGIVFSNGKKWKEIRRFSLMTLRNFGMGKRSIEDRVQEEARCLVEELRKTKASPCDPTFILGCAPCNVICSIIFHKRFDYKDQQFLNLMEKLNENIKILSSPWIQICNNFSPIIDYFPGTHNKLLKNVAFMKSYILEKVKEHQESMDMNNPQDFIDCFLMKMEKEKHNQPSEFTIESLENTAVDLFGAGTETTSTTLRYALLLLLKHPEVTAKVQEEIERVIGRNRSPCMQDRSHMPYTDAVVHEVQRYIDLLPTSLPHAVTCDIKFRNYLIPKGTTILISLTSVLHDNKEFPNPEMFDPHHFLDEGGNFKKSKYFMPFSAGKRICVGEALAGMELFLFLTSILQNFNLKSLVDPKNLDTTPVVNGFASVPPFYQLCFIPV
Procedure, shortened: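 CYP2C9 deoxyluciferin hydroxylation, 37C, 60 min with NADPH regeneration; 10nM enzyme, 100uM Luciferin-H (KM). Glo detection reagent stopped reaction; luminescence normalized to sulphaphenazole (57uM) full inhibition.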

[5] = Confirmation and Secondary Assay for Modulators of Hemoglobin Beta Chain Splicing at IVS2 705 locus (AID 930);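 further: HeLa cells stably expressing the EGFP-705 splicing reporter; GFP fluorescence per well restored by corrected splicing of the IVS2-705 intron in EGFP; series mostly up to about 46 µM; % of control where 0% means no effect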
Procedure, shortened: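 HeLa EGFP-705 reporter; 500 cells/well, o/n 37C 5% CO2; cpd 2 d; 488 ex/500-520 em laser scan; total peak GFP intensity/well. Ref: 500 nM […] antisense PNA.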

Cn1cccc1C(=O)N1CCC[C@@]2(CCN(c3ccccc3)C2)C1
Potency [1]: 5.01 µM (active)

N#CCCn1c(=O)c(-c2cccs2)nc2cnc(OCc3ccccc3)nc21
Potency [2]: 3.16 µM (active)

O=C(c1ccncc1)N1CCC2(CC1)CCN(c1cccc(-c3ccccc3)c1)CC2
Potency [3]: 7.94 µM (active)

O=c1c(-c2cc(F)cc(F)c2)nc2cnc(N3CCOCC3)nc2n1C1CC1
Potency [2]: 1.58 µM (active)

O=C(c1cccc(F)c1)N1CCC2(CCCN(c3ncccn3)C2)CC1
Potency [1]: 6.31 µM (active)

Cn1cc(-c2nc3cnc(Oc4cccc(Cl)c4)nc3n(CCC#N)c2=O)c2ccccc21
Potency [4]: inactive | Potency [2]: 1.58 µM (active)

Cn1cccc1C(=O)N1CCC2(CCCN(c3ccccc3)C2)CC1
Potency [1]: 7.94 µM (active)

O=C(c1cnccn1)N1CCC[C@@]2(CCN(Cc3cc(C(F)(F)F)cc(C(F)(F)F)c3)C2)C1
Potency [3]: 3.16 µM (active)

CN(C)c1ccc(-c2nc(N(C)Cc3ccco3)c3ccccc3n2)cc1
activity change, negative = inhibition [4]: 33.8% [at 2.29 µM] | outcome [5]: inactive

Cc1cccc(CNc2ncnc3ccc(-c4cccc(C#N)c4)cc23)c1
outcome [5]: inactive

COCC(=O)N1CCC[C@@]2(CCN(Cc3ccccc3)C2)C1
Potency [3]: 6.31 µM (active)

CS(=O)(=O)N1CCC2(CC1)CN(c1cccc(-c3ccccc3)c1)C2
Potency [4]: inactive

Cc1nc2cnc(N(C)C)nc2n(Cc2ccc(F)cc2)c1=O
Potency [4]: inactive | Potency [1]: 1.58 µM (active)

CS(=O)(=O)Nc1cccc(-c2nccc(NCc3ccccc3)n2)c1
outcome [5]: inactive

COc1ccc(-c2nc3cnc(N4CCNCC4)nc3n(Cc3ccc(F)cc3)c2=O)cc1
Potency [4]: inactive

Cn1cccc1C(=O)N1CCC[C@@]2(CCN(Cc3ccccc3)C2)C1
Potency [3]: 2 µM (active)

Cc1noc(C)c1C(=O)N1CCC2(CC1)CCN(c1cccc(-c3ccccc3)c1)CC2
Potency [4]: inactive | Potency [3]: inactive | Potency [1]: inactive

O=C(c1ccncc1)N1CCC[C@@]2(CCN(c3ccccn3)C2)C1
Potency [1]: 6.31 µM (active)

c1cncc(CNc2ncncc2-c2ccc3c(c2)OCO3)c1
Potency [1]: 0.199 µM (active) | outcome [5]: inactive

COc1ccc(C(=O)N2CCC3(CCN(C)CC3)CC2)cc1
activation [2]: 5.39%

COc1ccccc1CN1CC2(CCN(S(C)(=O)=O)CC2)C1
Potency [3]: inactive

Cc1noc(C)c1-c1cc(NC2CC2)ncn1
outcome [5]: inactive

CN(Cc1ccco1)c1ncnc2ccc(-c3cccc(C#N)c3)cc12
Potency [1]: 6.31 µM (active) | outcome [5]: inactive

COCCNc1ccnc(-c2cccc(NS(C)(=O)=O)c2)n1
outcome [5]: inactive

CN(C)c1nc(-c2ccoc2)nc2ccccc12
outcome [5]: inactive

CNc1ccnc(-c2ccccc2C(F)(F)F)n1
outcome [5]: inactive

Cc1noc(C)c1-c1nccc(-n2ccnc2)n1
activity change, negative = inhibition [4]: 16.1% [at 2.29 µM] | Potency [1]: 3.98 µM (active) | outcome [5]: inactive

COc1ccc(C(=O)N2CCC3(CCCN(Cc4ccncc4)C3)CC2)cc1
Potency [4]: 3.16 µM (active)

CN(C)Cc1ccccc1-c1nc(N2CCOCC2)c2ccccc2n1
Potency [3]: 7.94 µM (active) | outcome [5]: inactive

c1ccc(CNc2ccnc(-c3ccoc3)n2)cc1
Potency [1]: 3.98 µM (active) | outcome [5]: inactive

COc1ccc(NC(=O)N2CC[C@@]3(CCCN(C(=O)c4cnccn4)C3)C2)cc1
Potency [3]: inactive

COc1ccccc1-c1cncnc1NCc1cccnc1
Potency [1]: 3.16 µM (active) | outcome [5]: inactive

CS(=O)(=O)N1CCC2(CC1)CN(Cc1cc(C(F)(F)F)cc(C(F)(F)F)c1)C2
Potency [3]: 0.398 µM (active)

CC(C)NC(=O)N1CC[C@@]2(CCCN(C(=O)c3cc(C(F)(F)F)cc(C(F)(F)F)c3)C2)C1
activation [2]: -1.12%
